# The supplement of paper PMC10981050
# Values joined by “and” are separate entries in the source; they are usually repeats but may differ in a detail not shown here. Identical values can stand only once. Counter-ions that a name gives are not always drawn.
# Columns and labels:
# Experiment in all cases: cell viability relative to vehicle control; higher = less cytotoxic
# Conditions in all cases: 10 µM
# K562 = tested on: K562
# Method in brief: (§1)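 Mutant clones made by CRISPR editing and their isogenic wild-type counterparts, from four leukaemia lines, were exposed to a single 10 µM dose of each library compound for 48 h. The supernatant was then removed and CellTiter-Glo luminescence was read. Viability was reported as percent of the on-plate vehicle control.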
# MARIMO = tested on: MARIMO
# Method in brief: as §1
# MOLM14 = tested on: MOLM14
# Method in brief: as §1
# OCI-AML2 = tested on: OCI-AML2
# Method in brief: as §1
Compound,cell viability (K562; SRSF2 genotype: SRSF2 P95H/wt),cell viability (K562; SRSF2 genotype: SRSF2 wt/wt),cell viability (MARIMO; SRSF2 genotype: SRSF2 P95H/wt),cell viability (MARIMO; SRSF2 genotype: SRSF2 wt/wt),cell viability (MOLM14; SRSF2 genotype: SRSF2 P95H/wt),cell viability (MOLM14; SRSF2 genotype: SRSF2 wt/wt),cell viability (OCI-AML2; SRSF2 genotype: P95H/wt),cell viability (OCI-AML2; SRSF2 genotype: wt/wt)
O=C1C[C@@H]2[C@@H](CO)[C@H](O)C[C@@H]2O1 [Corey Lactone Diol],110%,101%,105%,110%,102%,108%,101%,93.3%
CN1CC2c3ccccc3Oc3ccc(Cl)cc3C2C1 (centres undefined) [Asenapine maleate],88.3% and 92.2%,88.2%,63%,78.8%,88%,92.6%,69.9%,73.2%
CN(C)Cc1ccc(-c2nc3cccc4c3n2CCNC4=O)cc1,108% and 106%,110%,76.7%,78.9%,65.5%,34.3%,55.2%,67.9%
COc1cc2c(Nc3ccc(NC(=O)c4ccccc4)cc3)ncnc2cc1OCCCN1CCOCC1,67.2% and 92%,79.4%,62.5%,72%,17.9%,10.3%,16.4%,22.1%
COC(=O)C1=C(C)NC(C)=C(C(=O)OCCN2CCN(C(c3ccccc3)c3ccccc3)CC2)C1c1cccc([N+](=O)[O-])c1 (centres undefined) [Manidipine dihydrochloride (CV-4093)],60.3% and 62.1%,53.6%,67.1%,68.6%,55.2%,57.7%,42.5%,46.8%
CN1CCN(c2ccc3nc(-c4c(N)c5c(F)cccc5[nH]c4=O)[nH]c3c2)CC1 [Dovitinib (TKI258) Lactate],5.06% and 10.2%,8.08%,9.85%,12%,0.28%,0.3%,0.28%,0.65%
COc1cc(/C=C/C(=O)O[C@H]2[C@H](O)[C@@H](CO)O[C@@]2(CO)O[C@H]2O[C@H](CO)[C@@H](O)[C@H](O)[C@H]2O)ccc1O [Sibiricose A5],113% and 112%,115%,108%,99.2%,110%,112%,107%,95.7%
CC(C)CCCC(C)C1CCC2C3=CC=C4CC(O)CCC4(C)C3CCC21C (centres undefined) [7-Dehydrocholesterol],88.5% and 88.6%,96.5%,87.6%,87%,86.6%,93.9%,94.2%,94.7%
CC(C)(Oc1ccc(Cl)cc1)C(=O)OCCOC(=O)c1cccnc1 [Etofibrate],96% and 91.7%,95.4%,93.2%,100%,94.7%,101%,83.5%,77.5%
Nc1ccn([C@H]2CC[C@@H](CO)O2)c(=O)n1 [Zalcitabine],111% and 103%,111%,107%,112%,105%,107%,58.7%,83%
CN(Cc1cnc2nc(N)nc(N)c2n1)c1ccc(C(=O)N[C@@H](CCC(=O)O)C(=O)O)cc1 [Abitrexate (Methotrexate)],99.8% and 103%,45.1%,93%,93.5%,103%,74%,99.2%,96.9%
O=C(/C=C/N1C[C@H]2C[C@@H]1CN2c1ccccn1)c1ccccc1O,93.1% and 98%,97.1%,95.5%,96.5%,102%,99.2%,104%,105%
COc1cc(C=O)c([N+](=O)[O-])cc1OC,104%,110%,95.3%,92.6%,95.8%,109%,111%,125%
N[C@@H](C(=O)N[C@@H]1C(=O)N2C(C(=O)O)=C(Cl)CS[C@H]12)c1ccccc1 [Cefaclor],109% and 110%,113%,104%,104%,108%,106%,112%,123%
O=c1nc(N2CCOCC2)oc2c(-c3cccc4c3sc3ccccc34)cccc12,92.3% and 93.3%,90.1%,93.2%,102%,82.6%,81.6%,75.1%,80.3%
O=[N+]([O-])c1ccc(Nc2ccccc2-c2ccccc2)c2nonc12,104% and 97.4%,95.7%,96.7%,109%,94.2%,95.2%,103%,107%
CC(C)(C)n1nc(-c2ccc(Cl)cc2)c2c(N)ncnc21,56.2% and 78.5%,63.3%,84.6%,104%,66%,67.3%,80%,78.3%
CC=C(C)C(=O)O [Tiglic acid],102% and 106%,109%,101%,103%,102%,109%,110%,98%
CC(NC(=O)C(Cc1ccccc1)NC(=O)OCc1ccccc1)C(=O)CF (centres undefined),102% and 101%,96%,92.9%,111%,94.3%,101%,98.8%,94.9%

Compound,cell viability (K562; SRSF2 genotype: SRSF2 P95H/wt),cell viability (K562; SRSF2 genotype: SRSF2 wt/wt),cell viability (MARIMO; SRSF2 genotype: SRSF2 P95H/wt),cell viability (MARIMO; SRSF2 genotype: SRSF2 wt/wt),cell viability (MOLM14; SRSF2 genotype: SRSF2 P95H/wt),cell viability (MOLM14; SRSF2 genotype: SRSF2 wt/wt),cell viability (OCI-AML2; SRSF2 genotype: P95H/wt),cell viability (OCI-AML2; SRSF2 genotype: wt/wt)
Cc1ccc(Nc2nccc(N(C)c3ccc4c(C)n(C)nc4c3)n2)cc1S(N)(=O)=O [Pazopanib],84.1% and 94.1%,85.8%,96%,104%,69.4%,83%,73.8%,71.2%
CC(=O)O[C@]1(C(C)=O)CC[C@H]2[C@@H]3CCC4=CC(=O)CCC4=C3[C@@H](c3ccc(N(C)C)cc3)C[C@@]21C [Ulipristal acetate],91% and 94.2%,86.7%,81.7%,95.2%,82.3%,93.6%,84.6%,89.5%
CC(C(=O)O)c1ccc(C(=O)c2cccs2)cc1 (centres undefined) [Suprofen (Profenal)],107% and 103%,93.2%,94.7%,110%,98.9%,99.9%,88.8%,94.2%
CN(C)CCCC1(c2ccc(F)cc2)OCc2cc(C#N)ccc21 (centres undefined) [Citalopram HBr],98.3% and 92.9%,92.5%,94.2%,108%,91.5%,101%,90.8%,97.9%
CC(C)(O)CC[C@@H](O)[C@](C)(O)[C@H]1CC[C@@]2(O)C3=CC(=O)[C@@H]4C[C@@H](O)[C@@H](O)C[C@]4(C)[C@H]3CC[C@]12C [20-Hydroxyecdysone],104% and 98.5%,102%,109%,107%,106%,106%,101%,111%
CC(C)CN(C[C@@H](O)[C@H](Cc1ccccc1)NC(=O)O[C@H]1CCOC1)S(=O)(=O)c1ccc(N)cc1 [Amprenavir (Agenerase)],89.2% and 83.5%,86.4%,77.8%,93.5%,90.2%,89.8%,101%,99.4%
O=C(O)/C=C/c1ccc(Cn2ccnc2)cc1 [Ozagrel HCl],97.6%,96.3%,92.8%,109%,98.8%,103%,92.6%,105%
CCCCCCCCCCCCCCCc1cccc(O)c1C(=O)O [Anacardic Acid],88.9% and 86.6%,84.8%,81.7%,86.7%,86.3%,82.9%,87.5%,83.5%
Nc1ncnc2c1ncn2[C@@H]1O[C@H](CO)[C@@H](O)[C@H]1O [Adenosine (Adenocard)],113% and 107%,108%,104%,98.5%,104%,114%,102%,106%
C[C@@H]1COCCN1c1cc(C2([S@](C)(=N)=O)CC2)nc(-c2cc[nH]c3nccc2-3)n1,15.9% and 23.3%,15.3%,19.2%,20.1%,11.1%,5.99%,10.6%,12%
C[C@H](Cn1cnc2c(N)ncnc21)OCP(=O)(O)O [Tenofovir (Viread)],101%,98.5%,97.2%,101%,105%,98.3%,106%,109%
COc1cc(N2CCN(C)CC2)ccc1Nc1ncc2c(n1)N(C)c1ccccc1C(=O)N2,83.4% and 82.7%,78.9%,97.7%,90.1%,78.1%,91.3%,83.3%,73.2%
COc1ccc(-c2coc3cc(O[C@@H]4O[C@H](CO)[C@@H](O)[C@H](O)[C@H]4O)ccc3c2=O)cc1O [Calycosin-7-O-beta-D-glucoside],95% and 99%,98.5%,93%,105%,112%,110%,97.1%,106%
COc1cc2ncnc(Nc3ccc(Cl)cc3F)c2cc1OC,87.2% and 95.4%,82.8%,91.9%,103%,86.7%,96.1%,92.9%,92.1%
CNc1ncc2cc(-c3cc(NC(=O)NCCC(C)(C)C)c(F)cc3C)c(C)nc2n1,14.9% and 29.3%,22%,36.9%,34.9%,27.2%,23.9%,31.7%,34.6%
CC(C)=CCC[C@](C)(O[C@@H]1O[C@H](CO[C@@H]2O[C@H](CO)[C@@H](O)[C@H](O)[C@H]2O)[C@@H](O)[C@H](O)[C@H]1O)[C@H]1CC[C@]2(C)[C@@H]1[C@H](O)C[C@@H]1[C@@]3(C)CC[C@H](O[C@@H]4O[C@H](CO)[C@@H](O)[C@H](O)[C@H]4O)C(C)(C)[C@@H]3CC[C@]12C [Gypenoside XVII],112% and 100%,109%,108%,103%,110%,106%,106%,106%
O=C(O)c1ccc(Nc2ncc3c(n2)-c2ccc(Cl)cc2C(c2c(F)cccc2F)=NC3)cc1,66.5% and 78.8%,68.1%,80.4%,88.1%,51.4%,35.4%,41.3%,38.8%
C[C@H](CCC(=O)NCCS(=O)(=O)O)[C@H]1CC[C@H]2[C@@H]3[C@@H](O)C[C@@H]4C[C@H](O)CC[C@]4(C)[C@H]3CC[C@]12C [Tauroursodeoxycholic Acid],102%,99%,99.4%,108%,107%,103%,95.8%,114%
CC(=O)Nc1nc(C)c(-c2ccc(Cl)c(S(=O)(=O)NCCO)c2)s1,74.9% and 77.5%,81.1%,38.1%,38.7%,32.8%,37.1%,12.2%,24.4%
